Reference: the supplement of paper PMC11732987, “Enantioselective OTUD7B fragment discovery through chemoproteomics screening and high-throughput optimisation” (Communications Chemistry, 2025)

Columns and labels:
Assay in all cases: log2 ratio of Biotin-Ahx-Ub-VS probe labelling (fragment/DMSO); higher = less target engagement (more negative = stronger competition), active = hit call of the paper (q ≤ 0.05, log2 ratio ≤ -1)
Settings in all cases: compound concentration: 200 uM; treatment time: 3 h
USP9X = USP9X (UniProt Q93008)
Outline: (§1)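 Using Biotin-Ahx-Ub-VS at 0.5 µM final for 1 h, DUBs were labelled in HEK293T lysate (495 µg per sample) that had first been treated in triplicate with fragment at 200 µM or vehicle for 3 h. NeutrAvidin enrichment, LysC and trypsin digestion and diaPASEF LC-MS/MS followed. Spectronaut label-free quantities were global-median-normalised. Values are average log2 fragment/vehicle ratios by unpaired t-test, using proteins with ≥2 unique peptides.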

UniProt O00487 = target: UniProt O00487
Outline: as §1

UniProt O00507 = target: UniProt O00507
Outline: as §1

UniProt P51784 = target: UniProt P51784
Outline: as §1

UniProt Q5T2D3 = target: T1, UniProt Q5T2D3
T1 sequence (whole entry): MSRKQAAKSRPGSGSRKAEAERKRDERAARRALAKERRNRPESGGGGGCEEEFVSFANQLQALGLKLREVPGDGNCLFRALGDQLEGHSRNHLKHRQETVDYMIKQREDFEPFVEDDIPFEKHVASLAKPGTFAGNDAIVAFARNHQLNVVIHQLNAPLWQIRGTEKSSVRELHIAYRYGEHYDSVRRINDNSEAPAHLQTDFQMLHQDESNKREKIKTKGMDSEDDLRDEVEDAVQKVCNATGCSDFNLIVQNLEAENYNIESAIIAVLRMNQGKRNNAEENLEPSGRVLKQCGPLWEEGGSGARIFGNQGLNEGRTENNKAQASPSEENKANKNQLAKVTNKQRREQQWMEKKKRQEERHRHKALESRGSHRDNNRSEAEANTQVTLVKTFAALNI
Outline: as §1

UniProt Q8TE49 = target: T2, UniProt Q8TE49
T2 sequence (whole entry): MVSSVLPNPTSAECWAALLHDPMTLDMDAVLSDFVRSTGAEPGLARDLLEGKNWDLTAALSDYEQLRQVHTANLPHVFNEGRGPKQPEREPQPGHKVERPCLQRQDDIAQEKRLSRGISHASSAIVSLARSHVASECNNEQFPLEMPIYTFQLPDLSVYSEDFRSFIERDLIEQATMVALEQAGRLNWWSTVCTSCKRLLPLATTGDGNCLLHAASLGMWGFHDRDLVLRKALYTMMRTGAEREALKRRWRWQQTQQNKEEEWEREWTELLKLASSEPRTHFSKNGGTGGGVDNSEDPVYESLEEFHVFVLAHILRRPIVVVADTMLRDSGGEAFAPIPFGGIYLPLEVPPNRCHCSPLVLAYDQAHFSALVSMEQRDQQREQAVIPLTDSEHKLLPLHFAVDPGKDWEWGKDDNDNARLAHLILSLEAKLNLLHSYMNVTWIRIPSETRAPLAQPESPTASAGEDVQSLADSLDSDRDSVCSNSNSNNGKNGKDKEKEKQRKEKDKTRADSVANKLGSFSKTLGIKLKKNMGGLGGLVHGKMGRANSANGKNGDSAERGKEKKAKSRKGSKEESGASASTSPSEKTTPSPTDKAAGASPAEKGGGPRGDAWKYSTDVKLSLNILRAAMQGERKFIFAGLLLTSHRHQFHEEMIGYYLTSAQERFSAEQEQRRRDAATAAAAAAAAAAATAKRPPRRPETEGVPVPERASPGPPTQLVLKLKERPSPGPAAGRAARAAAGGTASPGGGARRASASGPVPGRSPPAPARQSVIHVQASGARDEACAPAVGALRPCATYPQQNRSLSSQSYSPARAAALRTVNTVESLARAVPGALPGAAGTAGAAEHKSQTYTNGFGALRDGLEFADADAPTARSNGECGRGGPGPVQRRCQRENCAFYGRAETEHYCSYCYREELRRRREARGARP
Outline: as §1

UniProt Q9P2H5 = target: T3, UniProt Q9P2H5
T3 sequence (whole entry): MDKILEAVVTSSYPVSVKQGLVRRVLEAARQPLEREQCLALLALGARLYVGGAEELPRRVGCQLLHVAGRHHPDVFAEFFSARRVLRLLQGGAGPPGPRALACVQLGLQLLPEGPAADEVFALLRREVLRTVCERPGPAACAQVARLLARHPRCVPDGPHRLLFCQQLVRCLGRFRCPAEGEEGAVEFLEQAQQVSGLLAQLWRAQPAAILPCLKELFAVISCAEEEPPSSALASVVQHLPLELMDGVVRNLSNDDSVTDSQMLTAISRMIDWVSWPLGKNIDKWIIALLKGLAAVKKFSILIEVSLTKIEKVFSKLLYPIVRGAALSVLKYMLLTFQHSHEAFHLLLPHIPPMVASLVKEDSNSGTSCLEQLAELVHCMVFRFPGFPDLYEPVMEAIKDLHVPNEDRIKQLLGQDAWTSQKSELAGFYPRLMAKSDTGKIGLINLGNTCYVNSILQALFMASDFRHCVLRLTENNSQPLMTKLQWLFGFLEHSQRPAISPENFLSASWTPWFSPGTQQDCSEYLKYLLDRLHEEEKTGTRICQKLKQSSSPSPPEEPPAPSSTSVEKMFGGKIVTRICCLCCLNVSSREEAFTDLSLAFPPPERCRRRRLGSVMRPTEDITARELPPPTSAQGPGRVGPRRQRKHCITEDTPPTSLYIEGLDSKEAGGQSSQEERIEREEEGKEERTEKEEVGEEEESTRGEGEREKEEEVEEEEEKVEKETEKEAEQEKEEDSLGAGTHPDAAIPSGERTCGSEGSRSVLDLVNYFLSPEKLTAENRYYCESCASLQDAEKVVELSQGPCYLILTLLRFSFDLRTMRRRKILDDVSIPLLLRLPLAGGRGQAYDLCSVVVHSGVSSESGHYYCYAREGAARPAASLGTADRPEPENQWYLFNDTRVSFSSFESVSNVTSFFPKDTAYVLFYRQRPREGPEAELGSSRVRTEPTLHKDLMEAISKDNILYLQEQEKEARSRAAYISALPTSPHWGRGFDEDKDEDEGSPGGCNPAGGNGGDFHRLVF
Outline: as §1

UniProt Q9UGI0 = target: T4, UniProt Q9UGI0
T4 sequence (whole entry): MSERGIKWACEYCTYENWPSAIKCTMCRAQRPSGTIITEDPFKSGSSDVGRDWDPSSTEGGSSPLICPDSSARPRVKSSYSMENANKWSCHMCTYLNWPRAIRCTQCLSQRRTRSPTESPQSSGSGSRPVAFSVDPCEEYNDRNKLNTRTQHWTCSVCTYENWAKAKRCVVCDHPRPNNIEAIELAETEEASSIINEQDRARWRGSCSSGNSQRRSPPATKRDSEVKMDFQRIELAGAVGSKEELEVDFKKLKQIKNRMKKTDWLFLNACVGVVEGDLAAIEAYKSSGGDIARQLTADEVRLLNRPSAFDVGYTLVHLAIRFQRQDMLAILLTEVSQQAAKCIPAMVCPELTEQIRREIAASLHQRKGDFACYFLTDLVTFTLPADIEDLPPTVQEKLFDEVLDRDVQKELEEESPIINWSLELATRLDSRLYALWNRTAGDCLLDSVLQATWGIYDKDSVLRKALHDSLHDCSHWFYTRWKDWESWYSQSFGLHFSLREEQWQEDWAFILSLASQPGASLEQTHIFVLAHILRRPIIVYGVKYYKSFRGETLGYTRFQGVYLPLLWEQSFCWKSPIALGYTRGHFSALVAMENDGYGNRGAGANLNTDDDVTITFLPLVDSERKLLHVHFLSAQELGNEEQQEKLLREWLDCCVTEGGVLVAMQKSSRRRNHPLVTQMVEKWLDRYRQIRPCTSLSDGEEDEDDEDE
Outline: as §1

YOD1 = target: T5, YOD1 (UniProt Q5VVQ6)
T5 sequence (whole entry): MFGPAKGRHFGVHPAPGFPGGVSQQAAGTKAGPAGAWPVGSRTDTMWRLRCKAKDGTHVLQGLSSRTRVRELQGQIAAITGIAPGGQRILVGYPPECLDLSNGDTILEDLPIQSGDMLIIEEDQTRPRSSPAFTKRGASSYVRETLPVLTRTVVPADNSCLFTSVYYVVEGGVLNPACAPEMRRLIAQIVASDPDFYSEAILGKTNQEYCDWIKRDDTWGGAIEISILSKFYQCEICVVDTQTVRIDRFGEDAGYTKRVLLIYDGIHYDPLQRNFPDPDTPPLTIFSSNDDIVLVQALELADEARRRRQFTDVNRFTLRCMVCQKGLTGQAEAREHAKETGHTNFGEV
Outline: as §1

Measured: log2 ratio of Biotin-Ahx-Ub-VS probe labelling

Sequence of UniProt O00487 (O00487 whole entry): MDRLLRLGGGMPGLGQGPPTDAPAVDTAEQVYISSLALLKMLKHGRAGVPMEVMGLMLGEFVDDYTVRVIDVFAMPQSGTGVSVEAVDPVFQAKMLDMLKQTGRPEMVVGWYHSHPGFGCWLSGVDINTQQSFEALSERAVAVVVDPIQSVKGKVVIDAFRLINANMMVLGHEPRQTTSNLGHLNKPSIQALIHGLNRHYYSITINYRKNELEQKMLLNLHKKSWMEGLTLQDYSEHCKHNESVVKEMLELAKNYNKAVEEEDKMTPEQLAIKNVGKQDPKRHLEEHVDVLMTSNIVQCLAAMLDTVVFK
Sequence of UniProt P51784 (P51784 whole entry): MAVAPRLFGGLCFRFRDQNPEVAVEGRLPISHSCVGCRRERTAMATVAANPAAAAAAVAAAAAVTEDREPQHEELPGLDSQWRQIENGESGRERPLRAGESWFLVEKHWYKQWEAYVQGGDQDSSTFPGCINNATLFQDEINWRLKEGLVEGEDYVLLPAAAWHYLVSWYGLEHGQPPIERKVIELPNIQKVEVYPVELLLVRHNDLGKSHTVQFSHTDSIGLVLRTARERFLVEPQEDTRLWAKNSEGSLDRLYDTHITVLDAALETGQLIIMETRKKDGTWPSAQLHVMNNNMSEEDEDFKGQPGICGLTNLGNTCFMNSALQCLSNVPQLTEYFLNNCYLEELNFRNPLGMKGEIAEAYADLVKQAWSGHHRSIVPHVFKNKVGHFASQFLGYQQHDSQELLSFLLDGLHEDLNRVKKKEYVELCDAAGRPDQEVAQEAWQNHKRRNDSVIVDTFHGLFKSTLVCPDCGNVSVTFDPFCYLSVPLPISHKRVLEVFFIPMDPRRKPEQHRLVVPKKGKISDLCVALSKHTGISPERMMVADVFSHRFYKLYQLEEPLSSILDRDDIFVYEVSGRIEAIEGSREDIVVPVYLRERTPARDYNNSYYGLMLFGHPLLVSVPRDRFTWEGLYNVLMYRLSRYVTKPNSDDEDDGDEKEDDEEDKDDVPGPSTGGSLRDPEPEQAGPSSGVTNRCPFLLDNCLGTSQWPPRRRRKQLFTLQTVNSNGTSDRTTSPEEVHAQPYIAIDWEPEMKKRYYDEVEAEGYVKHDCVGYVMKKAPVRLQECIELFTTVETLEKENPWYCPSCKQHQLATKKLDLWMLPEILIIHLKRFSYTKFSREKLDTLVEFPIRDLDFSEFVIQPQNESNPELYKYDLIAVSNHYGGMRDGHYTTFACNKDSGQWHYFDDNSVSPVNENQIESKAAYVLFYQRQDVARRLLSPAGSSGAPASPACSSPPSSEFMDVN
Sequence of UniProt O00507 (O00507 whole entry): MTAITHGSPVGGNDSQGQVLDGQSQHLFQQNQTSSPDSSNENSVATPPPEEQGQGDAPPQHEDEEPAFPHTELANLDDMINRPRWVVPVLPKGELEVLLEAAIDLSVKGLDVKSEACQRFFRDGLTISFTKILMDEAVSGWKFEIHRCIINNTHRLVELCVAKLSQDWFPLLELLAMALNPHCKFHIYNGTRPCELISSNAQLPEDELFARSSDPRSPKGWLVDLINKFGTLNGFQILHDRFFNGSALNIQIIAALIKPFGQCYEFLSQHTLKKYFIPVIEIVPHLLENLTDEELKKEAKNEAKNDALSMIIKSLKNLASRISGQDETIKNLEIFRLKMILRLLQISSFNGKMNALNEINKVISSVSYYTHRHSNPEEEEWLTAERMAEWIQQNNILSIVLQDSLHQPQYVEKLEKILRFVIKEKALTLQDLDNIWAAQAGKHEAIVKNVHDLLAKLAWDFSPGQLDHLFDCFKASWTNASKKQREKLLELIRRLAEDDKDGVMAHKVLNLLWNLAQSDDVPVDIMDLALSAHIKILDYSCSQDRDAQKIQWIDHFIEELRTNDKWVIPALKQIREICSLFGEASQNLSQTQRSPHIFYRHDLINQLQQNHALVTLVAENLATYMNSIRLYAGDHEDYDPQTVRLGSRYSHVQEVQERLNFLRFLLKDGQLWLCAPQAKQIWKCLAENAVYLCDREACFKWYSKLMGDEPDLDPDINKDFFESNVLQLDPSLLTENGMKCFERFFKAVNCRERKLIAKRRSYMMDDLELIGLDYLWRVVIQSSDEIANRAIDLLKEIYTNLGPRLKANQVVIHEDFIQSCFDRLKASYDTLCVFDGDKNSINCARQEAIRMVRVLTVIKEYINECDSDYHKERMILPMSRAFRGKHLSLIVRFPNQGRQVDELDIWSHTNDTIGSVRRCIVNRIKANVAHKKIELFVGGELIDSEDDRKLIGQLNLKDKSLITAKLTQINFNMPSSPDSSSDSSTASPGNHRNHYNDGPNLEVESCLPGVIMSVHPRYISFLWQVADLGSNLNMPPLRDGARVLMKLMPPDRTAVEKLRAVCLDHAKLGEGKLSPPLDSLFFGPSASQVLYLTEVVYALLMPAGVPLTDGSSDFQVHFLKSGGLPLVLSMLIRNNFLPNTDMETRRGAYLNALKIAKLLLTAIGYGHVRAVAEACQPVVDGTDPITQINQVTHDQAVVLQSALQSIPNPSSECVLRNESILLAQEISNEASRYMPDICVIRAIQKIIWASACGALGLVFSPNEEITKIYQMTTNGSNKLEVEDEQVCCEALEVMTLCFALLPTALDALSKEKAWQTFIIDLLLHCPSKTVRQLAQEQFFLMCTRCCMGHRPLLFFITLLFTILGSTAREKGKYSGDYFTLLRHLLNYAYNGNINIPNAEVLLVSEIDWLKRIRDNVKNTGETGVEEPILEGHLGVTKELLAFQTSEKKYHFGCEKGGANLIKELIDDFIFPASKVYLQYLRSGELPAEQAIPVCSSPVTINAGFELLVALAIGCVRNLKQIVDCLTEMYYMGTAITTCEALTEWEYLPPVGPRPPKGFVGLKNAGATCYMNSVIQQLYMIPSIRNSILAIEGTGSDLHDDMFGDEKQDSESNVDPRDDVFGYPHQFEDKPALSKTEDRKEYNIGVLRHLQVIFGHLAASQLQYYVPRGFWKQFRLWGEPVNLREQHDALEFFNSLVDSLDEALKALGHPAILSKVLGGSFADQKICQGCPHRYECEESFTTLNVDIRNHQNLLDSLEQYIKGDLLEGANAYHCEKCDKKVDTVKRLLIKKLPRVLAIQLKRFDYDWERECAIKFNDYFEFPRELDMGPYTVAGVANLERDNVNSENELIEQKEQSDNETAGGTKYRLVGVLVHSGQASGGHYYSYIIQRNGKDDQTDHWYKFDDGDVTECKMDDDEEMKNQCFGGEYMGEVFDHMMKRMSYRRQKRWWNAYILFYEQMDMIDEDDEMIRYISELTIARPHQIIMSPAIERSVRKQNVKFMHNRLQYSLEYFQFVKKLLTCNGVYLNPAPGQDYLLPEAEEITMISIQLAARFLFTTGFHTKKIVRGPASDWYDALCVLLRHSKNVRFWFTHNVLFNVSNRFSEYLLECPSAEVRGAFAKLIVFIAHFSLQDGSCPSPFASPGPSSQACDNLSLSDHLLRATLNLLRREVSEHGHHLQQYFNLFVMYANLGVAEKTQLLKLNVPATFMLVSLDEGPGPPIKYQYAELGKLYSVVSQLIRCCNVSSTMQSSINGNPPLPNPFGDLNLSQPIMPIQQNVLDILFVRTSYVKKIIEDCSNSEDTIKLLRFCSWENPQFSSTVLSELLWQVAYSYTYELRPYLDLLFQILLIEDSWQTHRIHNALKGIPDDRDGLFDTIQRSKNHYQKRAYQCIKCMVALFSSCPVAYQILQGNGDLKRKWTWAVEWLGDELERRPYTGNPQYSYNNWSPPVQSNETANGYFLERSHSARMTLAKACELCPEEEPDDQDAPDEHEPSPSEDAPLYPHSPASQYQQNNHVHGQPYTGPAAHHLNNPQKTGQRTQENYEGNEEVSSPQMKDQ

O=C(CCl)N1CCN(C(=O)Nc2ccccc2)CC1
inactive: USP9X 0.0323 | UniProt O00487 -0.0538 | UniProt O00507 0.452 | UniProt P51784 0.16 | UniProt Q5T2D3 -0.132 | UniProt Q8TE49 -0.337 | UniProt Q9P2H5 -0.158 | UniProt Q9UGI0 0.0377 | YOD1 0.444
